# DAX1 inh-1 = DAX1 (NR0B1) inhibition, primary screen; HEK293T StAR-luciferase reporter, SF-1/DAX-1 repression relief; inhibition, % at 6.8 µM; 370,000 tested, 1.1% active; AID 652010;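 active = inhibition above the mean over all tested compounds plus 3 SD, cut at about 3.6% in these data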;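 note: 0% = DAX-1 cells with DMSO and 100% = cells lacking DAX-1 with DMSO; higher inhibition means more luminescence from relief of DAX-1 repression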
# ssDAF-12 act = activators of S. stercoralis DAF-12 nuclear receptor; AID 652126; HEK293 ssDAF-12/GRIP1 lit1-tk-luc reporter, luminescence; % of 3 µM dafachronic acid response; 370,000 tested, 1% active; activation, % at 6.8 µM;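 active = activation above the mean over all tested compounds plus 3 SD, cut at about 0.9% in these data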;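 note: 0% = DMSO-only wells and 100% = 3 µM delta7-dafachronic acid wells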
# DAX1 inh-2 = inhibitors of human orphan nuclear receptor DAX1 (NR0B1). P51843. inhibition, % at 6.75 µM. HEK293 Gal4-DAX1 luciferase reporter, luminescence. 340,000 tested, 0.99% active;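 active = inhibition above the mean over all tested compounds plus 3 SD, cut at about 4.2% in these data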;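 note: 0% = DAX1-transfected cells with DMSO and 100% = empty-vector control cells with DMSO; inhibition shows as a rise in luminescence from relieved DAX1 repression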
# Target sequence (P51843 207-470 limits assumed): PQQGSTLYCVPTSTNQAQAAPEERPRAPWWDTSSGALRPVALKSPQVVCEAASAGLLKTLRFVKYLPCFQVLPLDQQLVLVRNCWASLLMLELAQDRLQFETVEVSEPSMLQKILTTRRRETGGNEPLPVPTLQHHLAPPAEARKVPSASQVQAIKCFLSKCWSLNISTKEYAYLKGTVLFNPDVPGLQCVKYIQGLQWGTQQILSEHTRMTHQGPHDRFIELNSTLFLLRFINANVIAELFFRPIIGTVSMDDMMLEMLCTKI
# hgDAF-12 ag = activates the H. glycines DAF-12 receptor ligand-binding domain | HEK293 GAL4-hgDAF12 UAS-luciferase reporter, agonist luminescence; normalized to butyrate control | activation, % at 6.8 µM | 370,000 tested, 1.8% active | AID 687014;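 active = activation above a cutoff set at the mean of all screened compounds plus 3 SD, cut at about 10% in these data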;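 note: 0% = DMSO wells and 100% = sodium butyrate wells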
# hcDAF12 agonist = activates DAF-12 receptor from parasite H. contortus; activation, % at 6.8 µM; 370,000 tested, 1.4% active; HEK293 hcDAF-12 lit1-tk-luc reporter, luminescence; 0% DMSO, 100% Δ7-dafachronic acid; AID 652067;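 active = activation above the mean of all tested compounds plus 3 SD, cut at about 5.5% in these data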;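 note: 100% = response to 3 µM Δ7-dafachronic acid high control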
# The depositor's hits bear a star; x = not tested or not shown. Most compounds without a hit are left out; they make up all but 4.1% or so of the library.
SMILES,DAX1 inh-1,ssDAF-12 act,DAX1 inh-2,hgDAF-12 ag,hcDAF12 agonist
CCc1ccc(-c2csc(NC(=O)C3=COCCO3)n2)cc1,4.2*,0,1,5,2
COc1ccc(Cn2c(C)cc(O)cc2=O)cc1,0,-1,x,1,0
CCCCn1c(O)c(/C=C2\C=Nc3ccccc32)c(=O)[nH]c1=O,0,0,1,4,6.0*
CN(c1ccccc1)S(=O)(=O)c1ccc(C(=O)NCc2ccccc2CN2CCCC2)cc1,4.3*,-1,-1,-2,-2
COc1ccccc1N1Cc2ccc(OC)c(OC)c2C1=O,1,-1,1,-1,-2
C#CCNC(=O)C1=C[C@@H](C)[C@H](CCCO)[C@@H](OCC)O1,0,-1,2,-3,0
CC1(C(=O)NS(=O)(=O)c2cccc(C#N)c2)CCN1C(=O)CCC1CCCC1 (centres undefined),0,-1,x,2,0
CCCCN(C(=O)c1ccc(N(C)S(=O)(=O)c2ccc(C)cc2)cc1)c1c(N)n(CCC)c(=O)[nH]c1=O,1,-1,1,0,0
COc1ccc(NC(=O)COC(=O)c2ccc(Cl)c(S(N)(=O)=O)c2)c([N+](=O)[O-])c1,2,-1,5.0*,-5,0
O=C(CN1CCCCC1)NC(=O)NC1CCCCC1,1,-1,0,-1,1
COc1ccc(Nc2nc(C)c(-c3ccccc3)s2)cc1,1,0,1,8,6.2*
COc1ccc(NC(=O)c2cc3ccccc3oc2=O)c(OC)c1,1,0,2,11*,5
O=C(O)[C@H]1CCCN1C(=O)c1ccccc1N1C(=O)[C@@H]2Cc3c([nH]c4ccccc34)C(c3cccc(Cl)c3)N2C1=O (some centres undefined),1,0,4,0,6
CC(C)CC1O[C@@H](C)[C@@H]2CN3CCc4c([nH]c5ccccc45)[C@@H]3C[C@@H]2N1C (some centres undefined),1,0,x,-6,5
O=C(O)c1ccc(-c2nnc(-c3ccccc3)o2)cc1,1,1.0*,2,8,5
COc1ccc(CNc2ccc([N+](=O)[O-])cn2)cc1,0,0,2,12*,0
CC1CCC/C(=N\NS(=O)(=O)c2ccccc2)C1 (centres undefined),0,-2,0,1,-1
CC[n+]1c(/C=C/c2ccc(OC(C)=O)c(OC)c2)ccc2ccccc21,2,0,1,6,-1
OCC1SC(O)C(O)C(O)C1O (centres undefined),0,-1,x,3,0
Cc1ccc(NC(=O)c2ccc(OC(=O)COc3ccc(Cl)c(C)c3)cc2)cc1,3,0,1,13*,4
O=C(Nc1nccs1)c1ccc([N+](=O)[O-])cc1,0,1.2*,1,6,5
Cc1cccc(C(=O)O/N=C(\N)c2ccc(Br)cc2)c1,1,-1,1,8,6.1*
OCC(O)/C=N/Nc1nc2ccccc2s1 (centres undefined),0,-1,0,4,4
NC(=O)c1sc2nc(-c3ccccc3)c3c(c2c1N)CCCC3,-2,-2,0,-4,-2
N#C[C@H]1C(O)C(O)c2ccccc2N1C(=O)c1ccccc1 (some centres undefined),0,-1,4.3*,0,0
SMILES,DAX1 inh-1,ssDAF-12 act,DAX1 inh-2,hgDAF-12 ag,hcDAF12 agonist
CCOC(=O)CC[C@H]1CC[C@]2(CCCN(C(=O)C(C)(C)C)C2)O1,0,0,x,0,1
Cc1ccc(NCCC(=O)c2cccs2)cc1,4.2*,1.4*,2,12*,5
COc1cccc(/C=C/C(=O)OCC(=O)N2CCCC2)c1OC,4.4*,-1,1,3,0
COc1ccc(NC(=O)N/C=C/c2ccccc2)cc1,2,-1,4,12*,1
CC1CCCC=CC2CC(OC(=O)CN(C)C)CC2C(O)C=CC(=O)O1 (centres undefined),4.5*,-2,-2,-8,-2
COc1ccc(-c2noc(-c3ccc4c(c3)OCO4)n2)cc1,1,-1,0,3,1
C[C@H]1CN(c2ccc(N3CCN(C(=O)OC(C)(C)C)C[C@@H]3C)cc2C#N)CCN1Cc1ccccc1,-3,-1,x,4,-1
CC(=O)[C@@H]1[C@@H](C(=O)c2ccc(F)cc2)[C@]2(C(=O)Nc3ccccc32)[C@H]2C=Cc3cc(F)ccc3N12,0,1.5*,-1,-1,3
COc1ccc(NC(=O)c2cc(C(C)C)on2)c(OC)c1,3,-1,1,8,6.4*
CC(=O)C1=C(C)N(c2ccccc2)C(=O)C1(NS(=O)(=O)c1ccc(N)cc1)C(F)(F)F (centres undefined),1,1.5*,1,3,5.6*
O=C1c2ccccc2-c2nnc(-c3ccc(O)cc3)cc21,3,0,-1,11*,5.9*
COc1ccc(-c2nc(CCl)cs2)cc1,2,0,-1,5,4
CCc1ccc(-c2ccc(C(=O)C(F)(F)F)[nH]2)cc1,2,0,2,13*,3
NS(=O)(=O)c1ccc(CCNS(=O)(=O)c2cccc3nsnc23)cc1,0,-1,-1,0,2
COc1ccc2cc(C3=CC(=O)CC(C)(C)C3=O)ccc2c1,1,0,3,6,1
COc1ccc2[nH]cc(/C=C/C(=O)c3ccccc3)c2c1,1,0,4,11*,5
Cc1ccc(Cn2cc(CN3CC(N4CCCC4)CS3(=O)=O)nn2)cc1 (centres undefined),3,-1,x,1,0
CCNC(=S)NNC(=O)CC(C)C,0,-2,6.7*,-1,0
N=C1SC(CC(=O)Nc2ccccc2[N+](=O)[O-])C(=O)N1c1ccccc1 (centres undefined),0,1.6*,-1,-2,0
COc1ccc(C(=O)n2c(N)nc3ccccc32)cc1OC,1,0,4,10,1
Cc1ccc(-n2c(SC/C=C/c3ccccc3)nnc2-c2cccs2)cc1,-2,-2,x,0,-2
Cc1cc(CNC(=O)Cn2nc(C)c([N+](=O)[O-])c2C)c2ccccc2n1,4.3*,-2,0,-2,-2
C#CCSc1ncc(-c2ccccc2)cn1,1,1.9*,1,13*,4
CCCCCCCCNc1nc(Cl)nc(NCc2ccco2)n1,0,-1,0,-1,4
O=C(CN1CCCC1)Nc1nc(-c2ccc3c(c2)CCN3C(=O)c2ccccc2F)cs1,x,x,-1,x,x
CC(C)(C)[C@@H]1/C(=C/C2CC2)N2C(=O)C[C@@H](c3ccccc3)N=C2N1Cc1ccc2c(c1)OCO2,x,-2,x,-1,-2
O=C(Nc1ccccc1)c1ccncc1,0,-1,-1,-1,-1

# Screening data (PubChem BioAssay)
